Experimental data reported in PubChem BioAssay.
The source made the active and inactive calls.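 How the source made its calls, unless noted: active means visual image review flags a hit and inhibition of aggregation exceeds 20%; inconclusive means visual hit but inhibition at or below 20%; inactive means no hit on visual image review.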

Experiments:
[1] = inhibitors of TNFa-induced NFkB p65 translocation, primary screen, imaging, HUVEC, MLSMR starter and 10KST1 sets (AID 438;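 active means inhibition above 20% together with a positive visual image hit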;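 further: compound added about 3h40 before a 20 min TNFalpha stimulation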;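 on inhibition: signal is the nuclear over cytoplasmic p65 intensity ratio per well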); settings: HUVEC TNFa-induced p65 nuclear translocation; cell count: measured here: nuclei count (cytotoxicity indicator), at 2.08 µM; inhibition: at 2 µM, stronger effect = higher value, 0% TNFa-plus-vehicle, 100% no-TNFa wells
[2] = reduction of polyQ htt aggregates in cells – imaging, exon1htt(103Q)mCFP cells, high-content imaging, primary screen (AID 483); settings: exon1htt(103Q)mCFP cell line, aggregate imaging, at 2 µM; inhibition of aggregation: stronger effect = higher value; nuclei count: measured here: cell count, toxicity;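 further: compound exposure lasted 3 days before fixation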;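 on nuclei count: percent of the per-plate median nuclei count of sample wells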
[3] = endothelial E-selectin expression blockers – imaging, HUVEC, immunofluorescence, MLSMR starter and 10KST1 sets, primary screen (AID 487;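 active means visually confirmed hit in the image check and inhibition above 20%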;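 on inhibition: signal is fraction of cell area covered by stained E-selectin grains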;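 on nuclei count: 100% = median nuclei count of all wells on the same plate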); settings: HUVEC TNFalpha-induced E-selectin immunofluorescence imaging, at 2 µM; inhibition: stronger effect = higher value; nuclei count: measured here: cell number, toxicity
[4] = target: Voltage-gated potassium channel subunit beta-2 (Rattus norvegicus) (UniProt P62483); assay: inhibitors of rat Kvbeta2 reductase activity – biochemical, NADPH fluorescence, primary screen (AID 622;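 active means fluorescence slope higher than the sample average by over 3 SD, cut at about -0.22 in these data, passing the limit was not always enough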;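 further: slope of raw intensity against log time taken from 70 to 1610 s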); settings: recombinant KvBeta, 4-cyanobenzaldehyde reduction, at 10 µM, stronger effect = higher value
Voltage-gated potassium channel subunit beta-2 (Rattus norvegicus), sequence (P62483 whole entry, looked up): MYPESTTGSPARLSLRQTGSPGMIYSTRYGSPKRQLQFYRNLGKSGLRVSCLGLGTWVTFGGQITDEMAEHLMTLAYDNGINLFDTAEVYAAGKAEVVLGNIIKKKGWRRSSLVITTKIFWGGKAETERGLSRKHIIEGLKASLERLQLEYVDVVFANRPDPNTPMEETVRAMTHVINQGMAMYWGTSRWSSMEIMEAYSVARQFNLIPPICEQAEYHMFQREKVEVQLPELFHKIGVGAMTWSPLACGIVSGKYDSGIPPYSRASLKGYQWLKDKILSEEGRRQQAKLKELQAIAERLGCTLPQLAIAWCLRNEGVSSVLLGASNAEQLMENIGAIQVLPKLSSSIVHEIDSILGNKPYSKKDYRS

[5] = target: Voltage-gated potassium channel subunit beta-2 (Rattus norvegicus) (UniProt P62483); assay: enhancers of rat Kvbeta2 NADPH turnover – biochemical, NADPH fluorescence, primary screen (AID 623;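 active means NADPH fluorescence slope more negative than the mean of all samples by about 3 SD, 99.7% confidence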;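 further: fluorescence intensity change per second fitted from 20 to 320 s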); settings: Recombinant KvBeta, NADPH fluorescence decrease slope, 10 min; at 10 µM; stronger effect = lower value
[6] = target: Alpha-2C adrenergic receptor (Homo sapiens) (UniProt P18825); assay: compounds altering alpha2C-coupled GIRK flux – cell-based, HEK293 alpha2C/GIRK1/2, thallium flux, primary screen (AID 624;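 active means fluorescence slope after compound addition differing from the mean of all screened samples at 99.7% confidence, in either direction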;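 further: slope of fluorescence ratio to pre-addition baseline per second over 15 to 24 s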); settings: thallium flux BTC fluorescence, at 10 µM, actives lie on both sides
Alpha-2C adrenergic receptor (Homo sapiens), sequence (P18825 whole entry, looked up): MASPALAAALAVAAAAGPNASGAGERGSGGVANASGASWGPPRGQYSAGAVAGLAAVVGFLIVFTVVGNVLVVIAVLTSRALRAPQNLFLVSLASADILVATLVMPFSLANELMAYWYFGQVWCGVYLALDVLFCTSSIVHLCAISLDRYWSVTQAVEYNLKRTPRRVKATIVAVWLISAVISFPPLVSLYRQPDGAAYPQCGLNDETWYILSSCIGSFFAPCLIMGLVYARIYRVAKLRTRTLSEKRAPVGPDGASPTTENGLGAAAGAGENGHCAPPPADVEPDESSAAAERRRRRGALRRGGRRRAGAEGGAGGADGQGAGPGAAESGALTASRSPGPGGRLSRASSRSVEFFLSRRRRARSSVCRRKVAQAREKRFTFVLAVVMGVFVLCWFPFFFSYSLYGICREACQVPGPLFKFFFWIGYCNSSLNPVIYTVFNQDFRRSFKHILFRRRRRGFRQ

[7] = blockers of RIG-like receptor reporter activation – cell-based, Sendai virus stimulus, luciferase, 10K MLSCN set, TLR/RLR signaling modifier project, primary screen (AID 602276;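 active means inhibition at or above 50% at 10 µM; inactive means inhibition below 50%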;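 further: firefly luciferase from ISG56 promoter only with Renilla not read in this screen; 0% = Sendai virus plus DMSO and 100% = medium plus DMSO without virus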); settings: HEK293 RL24 IRF3 luciferase reporter, at 10 µM, stronger effect = higher value
[8] = TLR3 IRF3 reporter activation blockers – cell-based, poly I:C stimulus, luciferase, 10K MLSCN set, primary screen (AID 602277;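 active means inhibition of the reporter signal at or above 50%; inactive means inhibition below 50%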); settings: HEK293-TLR3 RL24 IRF3 luciferase reporter, at 10 µM, stronger effect = higher value

Structure (SMILES) | cell count [1] | inhibition [1] | inhibition of aggregation [2] | nuclei count [2] | inhibition [3] | nuclei count [3] | fluorescence slope [4] | NADPH fluorescence slope [5] | slope [6] | inhibition [7] | inhibition [8]
COc1ccc(C)cc1S(=O)(=O)N1CCN(S(=O)(=O)c2cc(C)ccc2OC)CC1 | 427 | -0.2% (inactive) | -15.7% (inactive) | 97.4% | 17.9% (inactive) | 112% | -0.536 (inactive) | -3.9e-05 (inactive) | 0.00449 (inactive) | -3.93% (inactive) | 9.61% (inactive)
CCN(C(=O)c1cc(Cl)ccc1OC)C1CCCCC1 | 303 | 4.5% (inactive) | 8.5% (inactive) | 109% | 15.2% (inactive) | 113% | -0.429 (inactive) | -6.2e-05 (inactive) | 0.00399 (inactive) | 13.8% (inactive) | 42% (inactive)
CC(C)Cc1nnc(NC(=O)CCC(=O)N2CCOCC2)s1 | 597 | 8.1% (inactive) | -2% (inactive) | 106% | 17.3% (inactive) | 102% | -0.422 (inactive) | -3.6e-05 (inactive) | 0.00514 (inactive) | 12.2% (inactive) | 10.8% (inactive)
CCCCOCCCNC(=O)c1ccccc1OCC | 365 | 8.5% (inactive) | 0.7% (inactive) | 111% | 33.7% (inactive) | 116% | -0.317 (inactive) | -6.3e-05 (inactive) | 0.00615 (inactive) | 11.1% (inactive) | 7.39% (inactive)
CCOc1cc(S(=O)(=O)N2CCC(Cc3ccccc3)CC2)c(OCC)cc1-n1cnnn1 | 517 | 1.9% (inactive) | -5.6% (inactive) | 103% | -119% (inactive) | 178% | -0.613 (inactive) | 9.5e-06 (inactive) | 0.0103 (inactive) | -0.144% (inactive) | 10.4% (inactive)
O=[n+]1cc(-c2ccc(F)cc2)n([O-])c2c1CCC2 | 391 | 6.5% (inactive) | 8.8% (inactive) | 103% | -70% (inactive) | 108% | -0.587 (inactive) | 3.3e-05 (inactive) | 0.00589 (inactive) | 5.02% (inactive) | 15.4% (inactive)
CCOC(=O)c1ccccc1NC1c2ccccc2C(=O)N1C1CCN(C(=O)OCC)CC1 (stereo not drawn) | 548 | -9.7% (inactive) | -12% (inactive) | 65.3% | -10.1% (inactive) | 109% | -0.463 (inactive) | -3.3e-05 (inactive) | 0.00667 (inactive) | 14.7% (inactive) | 38.1% (inactive)
O=C1N(CCCCN2C(=O)C3(OCCO3)c3ccccc32)c2ccccc2C12OCCO2 | 578 | -18.8% (inactive) | -8.4% (inactive) | 104% | -60.9% (inactive) | 112% | -0.381 (inactive) | 2.4e-05 (inactive) | 0.00398 (inactive) | 9.05% (inactive) | 16.5% (inactive)
COc1ccc(N2CCN(C(=O)Cc3ccc(-n4c(=O)[nH]c5ccccc5c4=O)cc3)CC2)cc1 | 660 | -5.8% (inactive) | -41.3% (inactive) | 96.7% | -103% (inactive) | 103% | -0.483 (inactive) | 1.9e-05 (inactive) | 0.00662 (inactive) | 7.13% (inactive) | -1.38% (inactive)
Cc1nnc(SCc2ccccc2F)n1NCc1cccs1 | 767 | -3.9% (inactive) | -8.1% (inactive) | 106% | -71% (inactive) | 113% | -0.47 (inactive) | -4.7e-05 (inactive) | 0.00631 (inactive) | -2.84% (inactive) | -9.57% (inactive)
CCN(C(=O)c1cc(Cl)ccc1OC)c1ccccc1 | 354 | 5.3% (inactive) | -20.6% (inactive) | 100% | -7.9% (inactive) | 118% | -0.447 (inactive) | -4.1e-05 (inactive) | 0.00295 (inactive) | 14.3% (inactive) | 48.8% (inactive)
O=C1CC(c2ccccc2)CC(O)=C1C=NCCN1CCOCC1 (stereo not drawn) | 541 | -2.9% (inactive) | 24.1% (inactive) | 94.3% | 37.7% (inactive) | 99.1% | -0.441 (inactive) | 1.8e-05 (inactive) | 0.00626 (inactive) | 7.02% (inactive) | 31.4% (inactive)
COc1ccc(NC(=O)c2cc(C3CC3)on2)c(OC)c1 | 603 | -2.9% (inactive) | -2.2% (inactive) | 116% | -29.1% (inactive) | 107% | -0.587 (inactive) | -4.2e-05 (inactive) | 0.00532 (inactive) | -6.03% (inactive) | 2.94% (inactive)
O=C(Nc1ccncc1)C1c2ccccc2Oc2ccccc21 | 722 | 2.8% (inactive) | 1.3% (inactive) | 90.9% | 19.9% (inactive) | 102% | -0.201 (inactive) | -1e-05 (inactive) | 0.0059 (inactive) | 12.2% (inactive) | 17.7% (inactive)
O=C(O)CC1=C(O)C(=O)N(c2ccccc2)C1c1ccccc1 (stereo not drawn) | 405 | 1.1% (inactive) | 6.7% (inactive) | 111% | -61.5% (inactive) | 117% | -0.391 (inactive) | -4e-05 (inactive) | 0.00537 (inactive) | 4.01% (inactive) | 29.8% (inactive)
CC1CN(c2ccc(Oc3ccccc3)cc2)c2nc3c(c(=O)n(CC(N)=O)c(=O)n3C)n2C1 (stereo not drawn) | 706 | -12.4% (inactive) | 4.2% (inactive) | 106% | -15.8% (inactive) | 93.4% | -0.546 (inactive) | -6.5e-05 (inactive) | 0.00659 (inactive) | 9.73% (inactive) | 22.4% (inactive)
c1ccc2oc(SCc3cn4ccccc4n3)nc2c1 | 612 | 12.6% (inactive) | 16.1% (inactive) | 99.8% | -30.4% (inactive) | 132% | -0.506 (inactive) | -4.1e-05 (inactive) | 0.00508 (inactive) | -46.4% (inactive) | -151% (inactive)
COc1ccc(-c2nnc(SCC(=O)NC(C)c3ccccc3)o2)cc1 (stereo not drawn) | 617 | 4.4% (inactive) | -59% (inactive) | 104% | -7.4% (inactive) | 111% | -0.593 (inactive) | -2.5e-05 (inactive) | 0.00661 (inactive) | 5.82% (inactive) | 18.9% (inactive)
CCCn1c(=NC(C)=O)c(C#N)cc2c(=O)n3cccc(C)c3nc21 | 462 | -0.9% (inactive) | 0.6% (inactive) | 99.9% | -35.4% (inactive) | 131% | -0.0531 (inactive) | -1e-05 (inactive) | 0.0086 (inactive) | -11.4% (inactive) | 1.19% (inactive)
Cc1cc(C)n(-c2nc3sc4c(c3c3nnc(SC(C)C)n23)CC(C)(C)OC4)n1 | 352 | 8.5% (inactive) | 2.2% (inactive) | 113% | -22% (inactive) | 117% | -0.455 (inactive) | 1.9e-05 (inactive) | 0.00472 (inactive) | -16.9% (inactive) | -11.9% (inactive)
CCc1[nH]nc2c1C(c1ccncc1)C(C#N)=C(N)O2 (stereo not drawn) | 355 | 2.9% (inactive) | -6% (inactive) | 109% | -29.1% (inactive) | 123% | -0.507 (inactive) | -3.3e-05 (inactive) | 0.00643 (inactive) | -2.35% (inactive) | 3.94% (inactive)
COC(=O)c1cccc(NC(=O)Cc2coc3cc(OC)ccc23)c1 | 402 | 11.4% (inactive) | 5.4% (inactive) | 75.4% | -64.1% (inactive) | 120% | -0.595 (inactive) | -6.1e-06 (inactive) | 0.0055 (inactive) | 4.7% (inactive) | -15.2% (inactive)
OCCNc1nc2ccc(Cl)cc2[nH]1 | 433 | 2.6% (inactive) | 19.6% (inactive) | 106% | -19% (inactive) | 110% | -0.365 (inactive) | 1.9e-05 (inactive) | 0.00613 (inactive) | -12.8% (inactive) | -7.02% (inactive)
COc1ccc(C(C(=O)NC2CCCCC2)N2CCC3(CC2)OCCO3)cc1 (stereo not drawn) | 953 | 1.8% (inactive) | -42.7% (inactive) | 132% | -18.3% (inactive) | 135% | -0.525 (inactive) | -6.1e-05 (inactive) | 0.00579 (inactive) | 31.2% (inactive) | 89.5% (active)
COc1ccc(Cn2nnnc2C(c2cc3cc(C)cc(C)c3[nH]c2=O)N2CCOCC2)cc1 (stereo not drawn) | 762 | -12.9% (inactive) | 33.9% (inactive) | 113% | -9.5% (inactive) | 108% | -0.51 (inactive) | -6.8e-05 (inactive) | 0.00452 (inactive) | 13.8% (inactive) | 24.9% (inactive)
CC(=O)N1CCN(c2ccc(S(=O)(=O)N3CCCCC3)cn2)CC1 | 719 | 0.8% (inactive) | 4.2% (inactive) | 101% | -6.8% (inactive) | 132% | -0.591 (inactive) | 1.1e-05 (inactive) | 0.00522 (inactive) | 6.79% (inactive) | 8.53% (inactive)
Nc1nc(Nc2cccc3ccccc23)nc(C2CCCC2=O)n1 (stereo not drawn) | 349 | 1.8% (inactive) | -7% (inactive) | 97.3% | -38.8% (inactive) | 109% | -0.312 (inactive) | -7e-05 (inactive) | 0.00598 (inactive) | 4.53% (inactive) | 13.8% (inactive)
O=C(CCNS(=O)(=O)c1cccc2nsnc12)Nc1ccc2c(c1)OCCO2 | 565 | -17.9% (inactive) | -1.5% (inactive) | 120% | -28% (inactive) | 119% | -0.421 (inactive) | -0.00049 (inactive) | 0.00512 (inactive) | 19.3% (inactive) | 23.2% (inactive)
